For eight molecules, outcome and AC50 results are on record in PubChem BioAssay (EPA / NIEHS).

Test [1] in a line: BSK_4H_Eotaxin3: BioMAP Diversity Plus: 4H Assay for Eotaxin 3 Biomarker Activity (AID 2283000).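 Further: CCL26 protein level quantified by ELISA in parallel with SRB cytotoxicity check.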 Conditions: primary human endothelial cells (HUVEC); actives raise or lower the signal. The method, boiled down: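 HUVEC, 24 h post-dose, ELISA for Eotaxin-3/CCL26. Gain or loss of signal fitted bidirectionally vs DMSO baseline.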
Test [2] has as its target human Peroxisome Proliferator-activated Receptor alpha (PPARa), PPARA (gene 5465) (UniProt Q07869). Put plainly: ATG_PPARa_TRANS: Attagene TRANS-FACTORIAL HepG2 Assay for human Peroxisome Proliferator-activated Receptor alpha (PPARa) (AID 2283001; active means hit-call score of the fitted dose curve at least 0.9, where 1 is the maximum). The method, boiled down: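 Gain-of-signal endpoint: reporter mRNA induction relative to DMSO, detected by fluorescent RT-PCR and capillary electrophoresis. HepG2 cells transiently carried GAL4-UAS-driven reporter units plus NR-Gal4 fusion; exposure lasted 24 h.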

Read-out in test [3]: Intercellular Adhesion Molecule 1 (ICAM1), ICAM1 (gene 3383)
Briefly: BSK_3C_ICAM1: BioMAP Diversity Plus: 3C Assay for Intercellular Adhesion Molecule 1 (ICAM1) Biomarker Activity (AID 2283003). Conditions: primary human endothelial cells (HUVEC); actives raise or lower the signal. The method, boiled down: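 ICAM-1 levels measured by ELISA after HUVEC cultures in the 3C system had been dosed for 24 h. Gain or loss of signal relative to DMSO was fitted in both directions.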

Test [4] has as its target Peroxisome proliferator-activated receptor gamma (Homo sapiens) (UniProt P37231). Briefly: ATG_PPARg_TRANS: Attagene TRANS-FACTORIAL HepG2 Assay for human Peroxisome Proliferator-activated Receptor-gamma (PPARg) (AID 2283007; active means hit-call score of the fitted dose curve at least 0.9, where 1 is the maximum). The gist of the method:
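Read-out: reporter mRNA induction, detected by fluorescence after RT-PCR and capillary electrophoresis. Transiently transfected human HepG2 liver cells carrying a chimeric NR-Gal4 construct were dosed for 24 h; activity was fitted upward relative to DMSO.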

Test [5] concerns the target Nuclear receptor subfamily 1 group I member 2 (Homo sapiens) (UniProt O75469). Briefly: ATG_PXR_TRANS: Attagene TRANS-FACTORIAL HepG2 Assay for human Pregnane X Receptor (PXR) (AID 2283008; active means hit-call score of the fitted dose curve at least 0.9, where 1 is the maximum). The method, boiled down:
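Fluorescence intensity of FAM-labelled, HpaI-digested reporter amplicons, separated by capillary electrophoresis, quantifies induction. HepG2 cells with PXR-Gal4 trans-reporter system were exposed 24 h; DMSO defines baseline.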

Test [6] concerns the target human RAR-related Orphan Receptor beta (RORb), RORB (gene 6096) (UniProt Q92753). Briefly: ATG_RORb_TRANS: Attagene TRANS-FACTORIAL HepG2 Assay for human RAR-related Orphan Receptor beta (RORb) (AID 2283010; active means hit-call score of the fitted dose curve at least 0.9, where 1 is the maximum). The gist of the method: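 Readout is reporter-gene mRNA induction, detected as fluorescence after RT-PCR and capillary electrophoresis, fitted for gain of signal against DMSO controls. Transiently transfected HepG2 liver cells carrying GAL4-UAS reporter constructs were treated for 24 hours.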

The target in test [7] is human RAR-related Orphan Receptor gamma (RORg), RORC (gene 6097) (UniProt P51449). Put plainly: ATG_RORg_TRANS: Attagene TRANS-FACTORIAL HepG2 Assay for human RAR-related Orphan Receptor gamma (RORg) (AID 2283011; active means hit-call score of the fitted dose curve at least 0.9, where 1 is the maximum). The method, boiled down:
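Readout: reporter transcript induction (RT-PCR, fluorescent primer extension, capillary electrophoresis) after 24 h compound exposure of transiently transfected HepG2 cells carrying a RORg-Gal4 chimera and GAL4-UAS reporters; DMSO served as baseline, with increasing signal fitted.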

The target in test [8] is Retinoic acid receptor RXR-alpha (Homo sapiens) (UniProt P19793). Put plainly: ATG_RXRa_TRANS: Attagene TRANS-FACTORIAL HepG2 Assay for human Retinoid X Receptor alpha (RXRa) (AID 2283012; active means hit-call score of the fitted dose curve at least 0.9, where 1 is the maximum). The gist of the method: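 Transient transfection of human HepG2 with multiple GAL4-UAS reporter constructs; 24 h compound exposure; total RNA isolated, reverse-transcribed, PCR-amplified, 6-FAM labelled, HpaI-cut, resolved by capillary electrophoresis. Positive-direction fit versus DMSO.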

Test [9] concerns the target human Retinoid X Receptor beta (RXRb), RXRB (gene 6257) (UniProt P28702). Briefly: ATG_RXRb_TRANS: Attagene TRANS-FACTORIAL HepG2 Assay for human Retinoid X Receptor beta (RXRb) (AID 2283013; active means hit-call score of the fitted dose curve at least 0.9, where 1 is the maximum). The method, boiled down: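 Transfect HepG2 with GAL4-UAS multi-reporter constructs (chimeric NR-Gal4, TRANS format); dose compound 24 h; isolate RNA, RT-PCR, FAM primer extension, HpaI digest; quantify by capillary electrophoresis; positive direction vs DMSO.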

Read-out in test [10]: E-selectin (Homo sapiens) (UniProt P16581)
Briefly: BSK_3C_Eselectin: BioMAP Diversity Plus: 3C Assay for Eselectin Biomarker Activity (AID 2283015).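 Further: cell surface E-selectin protein quantified by ELISA 24 h after dosing.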 Conditions: primary human endothelial cells (HUVEC); actives raise or lower the signal. The gist of the method:
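Primary human umbilical vein endothelial cells (3C system) were dosed with chemical and cell-surface E-selectin measured by ELISA 24 h later. Bidirectional curve fitting used DMSO as negative control and baseline.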

Read-out in test [11]: Monocyte Chemoattractant Protein-1 (MCP1), CCL2 (gene 6347)
Briefly: BSK_3C_MCP1: BioMAP Diversity Plus: 3C Assay for Monocyte Chemoattractant Protein-1 (MCP1) Biomarker Activity (AID 2283017). The note with it: primary human endothelial cells (HUVEC); actives raise or lower the signal. The method, boiled down:
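Primary human umbilical vein endothelial cells (3C system) were exposed to test chemical for 24 h, after which MCP-1 was quantified by ELISA. Activity was fitted bidirectionally against DMSO as negative control and baseline.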

Read-out in test [12]: Monocyte Chemoattractant Protein-1 (MCP1), CCL2 (gene 6347)
Briefly: BSK_4H_MCP1: BioMAP Diversity Plus: 4H Assay for Monocyte Chemoattractant Protein-1 (MCP1) Biomarker Activity (AID 2283018). Conditions: primary human endothelial cells (HUVEC); actives raise or lower the signal. The gist of the method:
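ELISA read-out of MCP-1 from human vascular endothelial primary cells taken at 24 hours after compound exposure. Activity was fitted in both directions relative to DMSO, which served as negative control.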

Read-out in test [13]: Human Leukocyte Antigen - DR isotype (HLADR), HLA-DRA (gene 3122)
Briefly: BSK_3C_HLADR: BioMAP Diversity Plus: 3C Assay for Human Leukocyte Antigen - DR isotype (HLADR) Biomarker Activity (AID 2283019).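 On outcome: ELISA of cell-surface HLA-DR on HUVEC 24 h after dosing.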 The note with it: primary human endothelial cells (HUVEC); actives raise or lower the signal. The gist of the method:
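Primary human umbilical vein endothelial cells (3C system) were dosed with compound and cell-surface HLA-DR was quantified by ELISA at 24 h. Activity was fitted bidirectionally against DMSO as negative control and baseline.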

Read-out in test [14]: Interleukin-8 (IL8), CXCL8 (gene 3576)
Briefly: BSK_3C_IL8: BioMAP Diversity Plus: 3C Assay for Interleukin-8 (IL8) Biomarker Activity (AID 2283020). Conditions: primary human endothelial cells (HUVEC); actives raise or lower the signal. The method, boiled down:
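ELISA read-out of IL-8 from human umbilical vein endothelium, measured 24 h after chemical dosing. Activity is expressed relative to DMSO negative control, with both increases and decreases fitted.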

Test [15] concerns the target Retinoic acid receptor alpha (Homo sapiens) (UniProt P10276). Briefly: ATG_RARa_TRANS: Attagene TRANS-FACTORIAL HepG2 Assay for human Retinoic Acid Receptor alpha (RARa) (AID 2283005; active means hit-call score of the fitted dose curve at least 0.9, where 1 is the maximum). The gist of the method:
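HepG2 cells transiently transfected with multiple reporter units expressing chimeric RARα-GAL4 fusion, with GAL4-UAS-driven reporters. After 24 h compound exposure, reporter mRNA induction quantified by RT-PCR and capillary electrophoresis with fluorescent labeling; gain-of-signal fitted relative to DMSO control.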

For test [16], the target named is human Retinoic Acid Receptor beta (RARb), RARB (gene 5915) (UniProt P10826). Briefly: ATG_RARb_TRANS: Attagene TRANS-FACTORIAL HepG2 Assay for human Retinoic Acid Receptor beta (AID 2283004; active means hit-call score of the fitted dose curve at least 0.9, where 1 is the maximum). The method, boiled down: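 HepG2 cells transiently transfected with multiplexed GAL4-UAS reporter units expressing chimeric NR–Gal4 fusions; 24 h compound exposure. Reporter mRNA quantified by RT-PCR, 6-FAM labelling, HpaI digestion and capillary electrophoresis; gain-of-signal fitted against DMSO baseline.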

The target of test [17] is human Retinoic Acid Receptor gamma (RARg), RARG (gene 5916) (UniProt P13631). Briefly: ATG_RARg_TRANS: Attagene TRANS-FACTORIAL HepG2 Assay for human Retinoic Acid Receptor gamma (RARg) (AID 2283009; active means hit-call score of the fitted dose curve at least 0.9, where 1 is the maximum). The method, boiled down:
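Transient transfection of HepG2 with multi-reporter constructs, then 24 h chemical treatment. Total RNA isolated, reverse-transcribed, PCR-amplified, fluorescently labelled and resolved by capillary electrophoresis; activity scored as mRNA induction versus DMSO.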

Read-out in test [18]: Interleukin-1 alpha (IL1a), IL1A (gene 3552)
Put plainly: BSK_BE3C_IL1a: BioMAP Diversity Plus: BE3C Assay for Interleukin-1 alpha (IL1a) Biomarker Activity (AID 2283016). The note with it: primary human bronchial epithelial cells; actives raise or lower the signal. The gist of the method:
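BE3C primary human bronchial epithelium; cpd 24 h; IL-1a by ELISA; bidirectional fit vs DMSO; parallel SRB (0.1% SRB, 10% TCA fix, 560 nm) for cytotoxicity.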

Test [19] in a line: BSK_3C_Proliferation: Cell Proliferation Assessment in the BioMAP Diversity Plus: 3C Assay (AID 2283006). The note with it: primary human endothelial cells (HUVEC). The method, boiled down: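 Read-out is total protein by SRB absorbance at 560 nm, taken as a proxy for relative cell number. Primary human umbilical vein endothelium cultured below confluence was dosed for 48 h, TCA-fixed and SRB-stained; curves were fitted bidirectionally versus DMSO.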

In test [20] the target is human Thyroid Receptor alpha (THRa1), THRA (gene 7067) (UniProt P10827). Briefly: ATG_THRa1_TRANS: Attagene TRANS-FACTORIAL HepG2 Assay for human Thyroid Receptor alpha (THRa1) (AID 2283014; active means hit-call score of the fitted dose curve at least 0.9, where 1 is the maximum). The method, boiled down:
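HepG2 cells transiently transfected with multiplexed GAL4-UAS reporter units for exogenous chimeric THRa1-Gal4; reporter mRNA measured 24 h after dosing by RT-PCR, 6-FAM labelling, HpaI digestion and capillary electrophoresis. Gain-of-signal fitted versus DMSO baseline.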

Inconclusive results are not listed. Activity calls are given as the source filed them. How the source made its calls, unless noted: active means hit-call score of the fitted dose curve at least 0.9, where 1 is the maximum; inactive means score below 0.9.

Peroxisome proliferator-activated receptor gamma (Homo sapiens), sequence (P37231 whole entry, looked up, the tested form may be a part): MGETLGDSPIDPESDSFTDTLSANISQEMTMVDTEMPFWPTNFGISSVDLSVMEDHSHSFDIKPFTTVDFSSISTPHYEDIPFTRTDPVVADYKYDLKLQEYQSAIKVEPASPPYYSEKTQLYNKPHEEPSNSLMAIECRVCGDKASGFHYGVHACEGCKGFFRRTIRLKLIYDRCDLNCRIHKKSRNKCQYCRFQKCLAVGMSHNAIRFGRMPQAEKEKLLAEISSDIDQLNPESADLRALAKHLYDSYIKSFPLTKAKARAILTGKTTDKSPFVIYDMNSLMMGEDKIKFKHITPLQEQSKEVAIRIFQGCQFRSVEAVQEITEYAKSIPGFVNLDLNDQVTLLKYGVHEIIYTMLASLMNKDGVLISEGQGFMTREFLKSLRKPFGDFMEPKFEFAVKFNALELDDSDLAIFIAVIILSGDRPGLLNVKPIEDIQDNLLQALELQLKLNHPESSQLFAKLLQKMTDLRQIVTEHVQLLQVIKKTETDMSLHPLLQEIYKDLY
Nuclear receptor subfamily 1 group I member 2 (Homo sapiens), sequence (O75469 whole entry, looked up, the tested form may be a part): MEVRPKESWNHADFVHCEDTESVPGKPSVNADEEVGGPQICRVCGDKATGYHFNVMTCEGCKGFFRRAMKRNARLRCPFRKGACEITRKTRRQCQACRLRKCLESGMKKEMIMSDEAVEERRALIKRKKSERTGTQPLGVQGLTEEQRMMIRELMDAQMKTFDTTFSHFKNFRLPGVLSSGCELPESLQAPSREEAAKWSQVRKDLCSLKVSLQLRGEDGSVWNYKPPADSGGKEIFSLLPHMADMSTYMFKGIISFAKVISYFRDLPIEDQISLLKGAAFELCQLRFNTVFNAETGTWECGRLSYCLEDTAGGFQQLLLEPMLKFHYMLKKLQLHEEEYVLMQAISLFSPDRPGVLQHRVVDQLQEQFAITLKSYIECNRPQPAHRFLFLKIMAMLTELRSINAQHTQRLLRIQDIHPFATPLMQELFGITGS
human RAR-related Orphan Receptor beta (RORb), RORB (gene 6096), sequence (Q92753 whole entry, looked up, the tested form may be a part): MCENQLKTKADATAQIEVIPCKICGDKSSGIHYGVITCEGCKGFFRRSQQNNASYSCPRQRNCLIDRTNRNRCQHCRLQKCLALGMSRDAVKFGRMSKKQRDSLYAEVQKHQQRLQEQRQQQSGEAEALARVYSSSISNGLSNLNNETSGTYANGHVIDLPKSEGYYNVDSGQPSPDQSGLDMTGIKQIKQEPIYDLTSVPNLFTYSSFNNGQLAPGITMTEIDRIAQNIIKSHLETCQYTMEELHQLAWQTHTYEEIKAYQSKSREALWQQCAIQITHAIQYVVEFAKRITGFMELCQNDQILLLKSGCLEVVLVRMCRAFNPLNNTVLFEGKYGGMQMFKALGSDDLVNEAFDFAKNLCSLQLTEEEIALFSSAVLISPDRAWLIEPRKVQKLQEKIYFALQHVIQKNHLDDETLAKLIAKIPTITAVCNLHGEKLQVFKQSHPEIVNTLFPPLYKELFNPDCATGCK
Retinoic acid receptor alpha (Homo sapiens), sequence (P10276 whole entry, looked up, the tested form may be a part): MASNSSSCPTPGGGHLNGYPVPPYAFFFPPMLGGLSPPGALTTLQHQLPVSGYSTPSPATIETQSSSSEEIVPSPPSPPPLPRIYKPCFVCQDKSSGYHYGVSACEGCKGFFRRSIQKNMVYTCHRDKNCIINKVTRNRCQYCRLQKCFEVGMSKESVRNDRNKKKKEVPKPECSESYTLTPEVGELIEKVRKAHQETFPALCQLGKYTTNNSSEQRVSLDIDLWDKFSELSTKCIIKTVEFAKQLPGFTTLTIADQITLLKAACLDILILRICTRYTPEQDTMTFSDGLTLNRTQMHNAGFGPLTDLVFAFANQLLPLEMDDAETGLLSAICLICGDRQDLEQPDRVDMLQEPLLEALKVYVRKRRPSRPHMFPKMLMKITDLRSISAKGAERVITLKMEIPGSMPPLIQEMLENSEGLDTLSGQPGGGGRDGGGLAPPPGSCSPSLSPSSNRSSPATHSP
Retinoic acid receptor RXR-alpha (Homo sapiens), sequence (P19793 whole entry, looked up, the tested form may be a part): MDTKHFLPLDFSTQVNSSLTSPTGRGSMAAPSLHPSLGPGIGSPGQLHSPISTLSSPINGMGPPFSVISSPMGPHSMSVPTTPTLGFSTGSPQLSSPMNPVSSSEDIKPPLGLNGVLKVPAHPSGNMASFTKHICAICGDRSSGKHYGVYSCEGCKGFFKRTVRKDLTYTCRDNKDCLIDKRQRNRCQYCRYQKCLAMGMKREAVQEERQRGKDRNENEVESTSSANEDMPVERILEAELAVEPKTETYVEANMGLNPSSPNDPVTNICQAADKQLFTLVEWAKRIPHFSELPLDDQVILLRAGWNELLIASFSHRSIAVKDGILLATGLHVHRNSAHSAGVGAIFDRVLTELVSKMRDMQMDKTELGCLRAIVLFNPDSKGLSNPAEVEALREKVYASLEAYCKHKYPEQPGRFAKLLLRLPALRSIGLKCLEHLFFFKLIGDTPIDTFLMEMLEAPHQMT
human Retinoic Acid Receptor beta (RARb), RARB (gene 5915), sequence (P10826 whole entry, looked up, the tested form may be a part): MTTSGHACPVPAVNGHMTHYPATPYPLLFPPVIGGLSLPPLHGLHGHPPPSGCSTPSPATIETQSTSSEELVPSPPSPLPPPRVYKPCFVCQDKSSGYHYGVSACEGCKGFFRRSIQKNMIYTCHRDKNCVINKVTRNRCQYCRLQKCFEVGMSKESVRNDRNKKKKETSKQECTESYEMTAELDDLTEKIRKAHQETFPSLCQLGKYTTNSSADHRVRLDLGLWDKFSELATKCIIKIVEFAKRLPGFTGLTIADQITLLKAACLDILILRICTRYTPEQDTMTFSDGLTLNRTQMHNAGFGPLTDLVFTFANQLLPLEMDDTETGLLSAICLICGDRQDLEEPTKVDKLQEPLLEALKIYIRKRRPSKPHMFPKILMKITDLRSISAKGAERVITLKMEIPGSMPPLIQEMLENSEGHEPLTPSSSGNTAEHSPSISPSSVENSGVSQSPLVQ
human RAR-related Orphan Receptor gamma (RORg), RORC (gene 6097), sequence (P51449 whole entry, looked up, the tested form may be a part): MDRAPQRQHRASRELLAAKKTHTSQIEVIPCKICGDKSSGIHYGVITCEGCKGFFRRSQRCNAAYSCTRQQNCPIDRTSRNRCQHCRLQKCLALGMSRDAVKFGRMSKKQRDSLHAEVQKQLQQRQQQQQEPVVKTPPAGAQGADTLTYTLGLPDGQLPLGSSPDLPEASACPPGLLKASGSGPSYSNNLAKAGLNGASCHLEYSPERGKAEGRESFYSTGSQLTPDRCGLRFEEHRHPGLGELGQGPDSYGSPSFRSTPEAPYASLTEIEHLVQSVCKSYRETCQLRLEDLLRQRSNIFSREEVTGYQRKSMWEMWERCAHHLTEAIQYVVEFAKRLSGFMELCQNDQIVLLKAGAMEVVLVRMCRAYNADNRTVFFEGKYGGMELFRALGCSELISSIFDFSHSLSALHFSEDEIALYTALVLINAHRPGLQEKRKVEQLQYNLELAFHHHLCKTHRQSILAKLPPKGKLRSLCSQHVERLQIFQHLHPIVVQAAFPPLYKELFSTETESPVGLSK
E-selectin (Homo sapiens), sequence (P16581 whole entry, looked up): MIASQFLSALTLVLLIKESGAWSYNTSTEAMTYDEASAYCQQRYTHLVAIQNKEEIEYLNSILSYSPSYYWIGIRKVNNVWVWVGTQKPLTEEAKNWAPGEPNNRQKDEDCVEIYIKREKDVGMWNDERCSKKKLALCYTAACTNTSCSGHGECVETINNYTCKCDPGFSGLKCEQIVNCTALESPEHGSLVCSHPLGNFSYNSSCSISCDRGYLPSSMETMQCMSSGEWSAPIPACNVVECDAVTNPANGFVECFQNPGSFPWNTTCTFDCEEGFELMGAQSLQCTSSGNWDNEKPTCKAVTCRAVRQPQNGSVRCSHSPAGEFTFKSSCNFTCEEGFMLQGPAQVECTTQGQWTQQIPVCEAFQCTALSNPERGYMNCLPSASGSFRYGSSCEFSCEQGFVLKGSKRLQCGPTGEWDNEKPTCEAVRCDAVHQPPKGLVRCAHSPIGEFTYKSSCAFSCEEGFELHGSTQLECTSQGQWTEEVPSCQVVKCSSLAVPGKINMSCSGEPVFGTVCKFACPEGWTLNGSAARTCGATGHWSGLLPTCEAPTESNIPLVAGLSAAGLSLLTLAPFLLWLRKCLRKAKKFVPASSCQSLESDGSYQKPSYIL
human Peroxisome Proliferator-activated Receptor alpha (PPARa), PPARA (gene 5465), sequence (Q07869 whole entry, looked up, the tested form may be a part): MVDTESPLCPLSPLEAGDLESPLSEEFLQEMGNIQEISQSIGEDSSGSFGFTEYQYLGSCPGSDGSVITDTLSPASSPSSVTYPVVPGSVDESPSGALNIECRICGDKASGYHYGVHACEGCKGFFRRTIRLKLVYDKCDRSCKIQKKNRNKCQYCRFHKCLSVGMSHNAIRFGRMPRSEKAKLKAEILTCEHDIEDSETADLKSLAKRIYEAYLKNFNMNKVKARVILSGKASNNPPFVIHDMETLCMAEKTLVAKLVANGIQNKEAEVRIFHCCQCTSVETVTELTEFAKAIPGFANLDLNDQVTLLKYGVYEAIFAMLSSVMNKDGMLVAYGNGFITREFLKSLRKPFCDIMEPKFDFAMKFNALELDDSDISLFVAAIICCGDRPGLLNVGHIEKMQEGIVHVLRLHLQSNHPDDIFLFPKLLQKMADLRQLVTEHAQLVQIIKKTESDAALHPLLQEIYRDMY
human Retinoid X Receptor beta (RXRb), RXRB (gene 6257), sequence (P28702 whole entry, looked up, the tested form may be a part): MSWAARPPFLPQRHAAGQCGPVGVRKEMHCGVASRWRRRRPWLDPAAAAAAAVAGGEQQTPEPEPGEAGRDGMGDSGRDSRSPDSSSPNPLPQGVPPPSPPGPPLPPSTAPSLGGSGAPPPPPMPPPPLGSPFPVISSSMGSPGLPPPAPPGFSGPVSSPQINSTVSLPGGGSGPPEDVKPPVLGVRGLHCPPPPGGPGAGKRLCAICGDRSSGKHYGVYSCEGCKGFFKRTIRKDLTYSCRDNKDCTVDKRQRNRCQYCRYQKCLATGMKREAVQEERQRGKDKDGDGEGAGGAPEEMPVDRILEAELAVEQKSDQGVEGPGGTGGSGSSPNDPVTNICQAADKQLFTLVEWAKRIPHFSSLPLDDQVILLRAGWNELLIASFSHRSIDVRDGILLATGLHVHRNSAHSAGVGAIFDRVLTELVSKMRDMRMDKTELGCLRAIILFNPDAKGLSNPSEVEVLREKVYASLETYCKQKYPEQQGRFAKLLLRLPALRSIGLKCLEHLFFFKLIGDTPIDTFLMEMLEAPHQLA

In the case of `COc1cc(OC)nc(NC(=O)NS(=O)(=O)c2ncccc2OCC(F)(F)F)n1`, the result in [1], in test [2], in test [3], in test [4], in test [5] and in test [6] was inactive. Besides, the result in [7], in test [8], in [9], in test [10], in test [11] and in test [12] was inactive. For the same molecule, the outcome in [13] and in test [14] was inactive.
On to `CN/C(=N\[N+](=O)[O-])NCc1cnc(Cl)s1`, for which the outcome in test [1], in test [2], in test [3], in test [15], in test [5] and in test [10] was inactive. The outcome in test [11], in [12], in test [13] and in test [14] was inactive.
For the molecule `CC(C)Oc1cccc(NC(=O)c2ccccc2C(F)(F)F)c1`, the result in test [1], in [2], in test [3], in [16], in [15] and in [17] was inactive. For the same molecule, the molecule was classed as inactive in [6], in test [7], in test [8], in [9], in [10] and in [18]. In addition, the result in test [11], in test [12], in test [13] and in [14] was inactive. For the same molecule, the AC50 – broadly, the concentration giving half of the maximal activity seen – in test [5] is 23.4 µM (active).
Consider `COCC(C)N(C(=O)CCl)c1c(C)csc1C` (stereo not given), for which the outcome in [1], in test [2], in test [3], in [19], in test [5] and in test [7] was inactive. Further, the result in test [10], in test [18], in test [11], in test [12], in test [13] and in test [14] was inactive. Also, in test [4], the AC50 is 3.79 µM (active).
On to `COP(=S)(OC)Oc1ccc([N+](=O)[O-])c(C)c1`, for which the outcome in test [1], in test [2], in test [3], in [5], in test [6] and in test [9] was inactive. The result in [10], in test [18], in [12] and in [14] was inactive. Also, the half-maximal activity concentration (AC50) in test [11] is 30.8 µM (active); in [13], 20 µM (active).
Take `Cc1cc(C)nc(Nc2ccccc2)n1`: the outcome in test [1], in test [2], in [3], in test [16], in test [15] and in [5] was inactive. The result in test [6], in test [8], in test [9], in [20], in [10] and in [11] was inactive. The result in test [12] and in test [14] was inactive. In [13], the AC50 is 16.6 µM (active).
For the molecule `O=P(O)(O)CCCl`, the result in test [1], in test [2], in test [16], in test [15], in test [19] and in test [4] was inactive. The molecule was called inactive in test [5], in test [17], in [7], in [8], in [9] and in test [10]. For the same molecule, the result in test [18], in test [11], in [12], in [13] and in test [14] was inactive.
Consider `O=c1n(Cl)c(=O)n(Cl)c(=O)n1Cl`, for which the result in test [1], in test [2], in test [3], in [16], in test [15] and in [19] was inactive. Further, the molecule was classed as inactive in test [5], in [17], in test [6], in test [7], in test [8] and in test [9]. Also, the result in test [10], in test [11], in test [12] and in test [14] was inactive. The concentration at half-maximal activity (AC50) in [13] is 3.97 µM (active).
